Entries with a potency or affinity are not part of this list.
Experiment: inducers of Cryptococcus neoformans cell lysis, dose response, AK release luminescence, cherry-picks (AID 687000);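 also: luminescent detection of adenylate kinase leaking from lysed yeast; 0% = median neutral control signal and 100% = double that signal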
Conditions: C. neoformans lysis, adenylate kinase release luminescence, 4 h, 100% = twice the neutral-control signal; series mostly up to 15 µM; lysis activity: at the top concentration;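 active = fitted dose curve reaches 40% lysis signal rise at or below the highest valid concentration tested for that sample; inconclusive = flat fit between 30% and 70%, or poor curve fit; inactive = signal falls, stays flat within 30%, or no crossing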

Lysis activity, inactive:
COCCNC(=O)C[C@H]1CC[C@@H]2[C@H](COC[C@H](O)CN2S(=O)(=O)c2ccccc2C)O1 14.2%
COc1ccccc1NC(=O)N[C@H]1CC[C@@H](CCn2cc(-c3ccccc3OC)nn2)O[C@@H]1CO 8.23%
CC(C)NC(=O)Nc1ccc2c(c1)C(=O)N([C@H](C)CO)C[C@@H](C)[C@H](CN(C)C(=O)Nc1ccccc1)OCCCC[C@@H](C)O2 2.82%
CCCNC(=O)N1C[C@@H](O)COC[C@H]2O[C@H](CC(=O)N3CCN(C)CC3)CC[C@@H]21 4.19%
CCS(=O)(=O)NCC[C@@H]1CC[C@@H](NS(=O)(=O)c2cccc(F)c2)[C@@H](CO)O1 -3.02%
CO[C@@H]1CN(C)C(=O)c2ccc(NC(=O)C3CC3)cc2OC[C@H](C)N(Cc2ccc(F)cc2)C[C@H]1C 14.8%
CC=Cc1ccc2n(c1=O)C[C@@H]1[C@@H](CO)[C@H](C(=O)N3CCCCC3)N(Cc3ccccc3)[C@H]21 (mixture of isomers) -5.15%
CCC(=O)N(C)C[C@H]1Oc2cc(C#CC(C)(C)O)ccc2S(=O)(=O)N([C@H](C)CO)C[C@@H]1C -16.3% [at 7.5 µM]
C[C@@H]1CN([C@H](C)CO)C(=O)c2cc(NS(=O)(=O)c3ccccc3)ccc2O[C@H]1CN(C)C(=O)NC1CCCCC1 -9.16%
CCC(=O)N[C@H]1C=C[C@@H](CC(=O)OC)O[C@@H]1CO 8.59%
C[C@@H]1CN([C@@H](C)CO)C(=O)CCCn2nncc2CO[C@H]1CN(C)Cc1cccc(C(F)(F)F)c1 6.63%
C[C@H](CO)N1C[C@H](C)[C@H](CN(C)C(=O)Nc2cccc3ccccc23)Oc2ccc(NC(=O)Nc3ccccc3)cc2C1=O 9.12%
O=C(C[C@@H]1C=C[C@@H](NC(=O)C2CCC2)[C@H](CO)O1)NC1CCC1 11.8%
CO[C@H]1CN(C)C(=O)c2cc(NC(=O)C3CCOCC3)ccc2OC[C@@H](C)NC[C@H]1C -5.76%
CC(C)NC(=O)NCC[C@@H]1CC[C@@H](NC(=O)CN(C)C)[C@@H](CO)O1 3.26%
C[C@@H]1CCCCO[C@@H](CN(C)Cc2ccc3c(c2)OCO3)[C@@H](C)CN([C@H](C)CO)C(=O)c2cc(NS(=O)(=O)c3ccc(F)cc3)ccc2O1 -5.17%
Cc1ccc(C)c(NC(=O)C2CCCN2C(=O)NC2CCCCC2)c1 (stereo not given) -1.51%
CCCNC(=O)N(C)C[C@@H]1Oc2ncc(C#CC3CCCCC3)cc2C(=O)N([C@H](C)CO)C[C@@H]1C 5.66%
O=C(C[C@H]1CC[C@H](NC(=O)Nc2ccc(C(F)(F)F)cc2)[C@H](CO)O1)NCc1cccc(F)c1 2.95%
CCc1ccc(NC(=O)C2NC(=O)CC2c2ccccc2)cc1 (stereo not given) -12.2% [at 23.5 µM]
CNC(=O)C[C@@H]1CC[C@H]2[C@@H](COC[C@H](O)CN2C(=O)Nc2ccc3c(c2)OCO3)O1 0.621%
O=C(N[C@H]1CC[C@@H](CCn2cc(-c3ccccc3)nn2)O[C@@H]1CO)c1cnccn1 -1.37%
CC(=O)N1[C@@H](CO)[C@H](c2ccc(-c3ccccc3)cc2)[C@@H]1CNC(=O)C1CC1 -10.5%
O=C(CSc1ncnc2c1cnn2-c1ccc(F)cc1)NC1CCCC1 -16%
O=C(Nc1ccc(F)cc1)N1C[C@@H]2[C@H](c3ccccc31)[C@H](CO)N2Cc1cocn1 3.25%
CC(=O)NC[C@@H]1[C@@H](c2ccc(C3=CCCC3)cc2)[C@@H](CO)N1C(=O)NC(C)C 13.3%
C[C@H](CO)N1C[C@H](C)[C@@H](CN(C)C(=O)c2cccc(F)c2)Oc2cc(-c3cncnc3)ccc2S1(=O)=O -4.8%
CCCNC(=O)N(C)C[C@@H]1Oc2ncc(C#CCc3ccccc3)cc2C(=O)N([C@@H](C)CO)C[C@@H]1C -17.6%
CCC(=O)N1[C@H](CO)[C@H](c2ccccc2)[C@H]1CN(CC)C(=O)c1cccc(F)c1 -4.07%
CNC(=O)C[C@H]1CC[C@H]2[C@H](COc3ccc(NC(=O)c4cc(C)on4)cc3C(=O)N2C)O1 -15%
C[C@@H]1CN([C@H](C)CO)C(=O)c2cc(NC(=O)Nc3cccc4ccccc34)ccc2O[C@@H](C)CCCCO[C@@H]1CN(C)Cc1ccc2c(c1)OCO2 -0.558%
Cc1nnc(NC(=O)CSc2ncnc3c2cnn3-c2ccccc2C)s1 4.63%
O=C(NC[C@H]1[C@@H](c2ccccc2)[C@@H](CO)N1C(=O)C1CCC1)NC1CCCC1 4.79%
O=C(NCC[C@H]1CC[C@@H](NS(=O)(=O)c2ccc(F)cc2)[C@H](CO)O1)c1ccc2c(c1)OCO2 -1.55%
CO[C@@H]1CN(C)C(=O)c2ccc(NC(=O)NC(C)C)cc2OC[C@H](C)NC[C@@H]1C 0.787%
COc1ccc(NC(=O)N(C)C[C@@H]2OCCCC[C@H](C)Oc3ccc(NC(=O)Nc4ccc5c(c4)OCO5)cc3C(=O)N([C@H](C)CO)C[C@@H]2C)cc1 5.65%
COc1ccc(-c2cnc3c(c2)C(=O)N([C@H](C)CO)C[C@H](C)[C@H](CN(C)Cc2ccc(F)cc2)O3)cc1 15.5%
Cc1cc(C(=O)NC(=S)Nc2ccccc2N2CCCC2)ccc1[N+](=O)[O-] 4.06%
COc1ccccc1CNC(=O)COc1ccc2c(c1)CCC2 -19.2%
CCC(=O)N1C[C@H](O)COC[C@@H]2O[C@@H](CC(=O)NCc3ccccc3Cl)CC[C@H]21 1.45%

— PubChem BioAssay
